TNF death inh: TNF-alpha cell death inhibition in Jurkat FADD-/- cells; Jurkat FADD-/- TNF necroptosis rescue, ATP luminescence, 24 h; 0 = TNF only, 100 = no-TNF cells; activation (protection from cell death), % at 10 µM; 220,000 compounds, 0.068% hits; AID 463075;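 active means activation, meaning protection from cell death, of at least 50% relative to plate controls; inactive means activation below 50%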;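 further: necroptosis triggered by 40 ng/mL TNF-alpha added together with compound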
m-calpain inh: blocks pig calpain II enzyme activity; purified calpain II, fluorogenic peptide substrate, 30 min; inhibition, % at 16 µM; 220,000 compounds, 0.37% hits; AID 1236;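 active means inhibition above about 50%, limit read from the data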
zVAD death inh: blocks zVAD induced death of L929 cells; 220,000 compounds, 0.38% hits; viability rescue, % at 10 µM; L929 zVAD necroptosis rescue, ATP luminescence, 24 h; with zVAD 60 µM; AID 1377;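 active means activation, scaled between plate controls, above about 75%, limit read from the data; inactive means activation under that limit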;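 further: 0% = zVAD with DMSO and 100% = DMSO alone without zVAD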
ROMK mod: modulators of human ROMK potassium channel; Tet-inducible ROMK, thallium flux fluorescence; actives lie on both sides; B-score at 10 µM; 130,000 compounds, 2% hits; AID 1918;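 active means signal ratio slope over the read window, or its plate-corrected B-score, at least 3 SD from the plate mean, either direction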;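 further: B-score of the F/F0 ratio slope over 7 to 12 s after thallium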
Target sequence (P48048 whole entry, looked up): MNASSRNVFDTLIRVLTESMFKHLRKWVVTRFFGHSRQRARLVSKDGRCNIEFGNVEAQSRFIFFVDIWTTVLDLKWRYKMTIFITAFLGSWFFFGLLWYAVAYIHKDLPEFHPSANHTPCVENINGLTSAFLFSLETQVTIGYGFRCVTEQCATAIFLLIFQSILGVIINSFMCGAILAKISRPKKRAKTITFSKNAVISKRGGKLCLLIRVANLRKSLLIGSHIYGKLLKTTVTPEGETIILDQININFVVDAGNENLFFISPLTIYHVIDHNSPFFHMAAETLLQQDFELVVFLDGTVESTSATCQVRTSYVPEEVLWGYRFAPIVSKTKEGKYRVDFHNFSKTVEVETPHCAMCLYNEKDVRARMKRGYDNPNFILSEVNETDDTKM
14-3-3 Bad PPI: disrupts binding of bovine 14-3-3 zeta to phospho-Bad peptide; inhibition, % at 21.7 µM; 220,000 compounds, 0.71% hits; AID 781; TR-FRET 14-3-3zeta/Dy647-pBad peptide displacement, 1 h;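 active means inhibition above about 70%, limit read from the data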;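 further: 0% = full 14-3-3 plus peptide FRET controls and 100% = background without 14-3-3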
Target sequence (P63103 whole entry, looked up): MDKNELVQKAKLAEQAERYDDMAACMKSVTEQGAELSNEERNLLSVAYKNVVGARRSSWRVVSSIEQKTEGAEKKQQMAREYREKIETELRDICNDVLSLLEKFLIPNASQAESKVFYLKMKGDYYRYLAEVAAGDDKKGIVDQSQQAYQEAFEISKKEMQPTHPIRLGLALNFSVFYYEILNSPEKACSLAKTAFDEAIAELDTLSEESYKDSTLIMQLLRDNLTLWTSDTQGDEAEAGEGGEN
Efa HMGR inh: inhibitors of class II HMG-CoA reductase from Enterococcus faecalis. purified E. faecalis HMGR, NADPH absorbance 340 nm kinetic. inhibition, % at 10 µM. 190,000 compounds, 0.41% hits;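 active means inhibition above a set limit, the median over all tested compounds plus 3 SD, cut at about 9.5% in these data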;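 further: enzyme runs in reverse so mevalonate oxidation gives rising NADPH absorbance; 0% = complete reaction with DMSO and 100% = background rate lacking mevalonate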
ROMK hit retest: retested hit modulating human ROMK potassium channel. AID 1917. shares compounds with ROMK mod. normalized thallium flux (F/F0 slope) at 10 µM. 3,000 compounds, 54% hits. ROMK thallium flux, fluorescence ratio; active compounds read low;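 active means Flux at 10 µM at least 3 SD below or above vehicle control mean in one or both replicates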
Numbers without * were called inactive. Shown are actives, neighbours in structure and some others; about 3% of the full set was active somewhere.

What do the screens show for `COc1ccc(C(=O)c2c(C)c3cc(C)ccc3n2CC(O)CN2CCOCC2)cc1` (centres undefined)?
TNF death inh: 9.9; m-calpain inh: -32.7; zVAD death inh: 2.4; 14-3-3 Bad PPI: -2.9; Efa HMGR inh: 1.9

How did Cc1ccc(C)c(N2CCN(C(=O)c3ccc(CSc4nc5ccncc5[nH]4)cc3)CC2)c1 do in these assays?
TNF death inh: -6.8; m-calpain inh: -28.4; ROMK mod: -4.19*; 14-3-3 Bad PPI: 17.8; Efa HMGR inh: 1.6; ROMK hit retest: 0.0716

Results for COc1ccc(NC(=O)C2CCC(CNc3c(N4CCCCC4)c(=O)c3=O)CC2)cc1OC (centres undefined) ?
TNF death inh: -0.2; m-calpain inh: -13.8; zVAD death inh: 4.8; 14-3-3 Bad PPI: -0.9; Efa HMGR inh: 5.1

How did C=CCN1C(=O)C(Cc2ccccc2)SC1=Nc1ccc(C(=O)O)cc1 (centres undefined) do in these assays?
TNF death inh: 1.8; m-calpain inh: -2.8; zVAD death inh: 0.4; ROMK mod: 0.506; 14-3-3 Bad PPI: -17.4; Efa HMGR inh: -4.3

How did Cc1ccc(/C=C2\SC(=S)N(CC(=O)Nc3ncc(Cc4ccccc4Cl)s3)C2=O)cc1 do in these assays?
TNF death inh: -3.0; m-calpain inh: -32.5; zVAD death inh: 0.1; 14-3-3 Bad PPI: -6.2; Efa HMGR inh: -0.2

Results for CCCCCc1ccc(-c2ccc(=O)[nH]n2)cc1 ?
TNF death inh: -1.7; m-calpain inh: 26.9; zVAD death inh: 0.7; ROMK mod: -0.311; 14-3-3 Bad PPI: -5.3; Efa HMGR inh: -4.3; ROMK hit retest: 0.0716

How did CC(C)(C)C1CCc2c(sc(NC(=O)c3cccs3)c2C(=O)N2CCCCC2)C1 (centres undefined) do in these assays?
TNF death inh: -0.5; m-calpain inh: -38.3; zVAD death inh: 0.8; 14-3-3 Bad PPI: -1.6; Efa HMGR inh: -2.3

Results for O=C(O)/C(=N/NC(=O)c1ccc(Cl)cc1)c1ccccc1 ?
TNF death inh: 3.6; m-calpain inh: -4.5; zVAD death inh: -0.1; 14-3-3 Bad PPI: -7.4

How did CCOC(=O)CSc1nnc(CNC(=O)c2ccc(OC)cc2)n1C1CCCCC1 do in these assays?
TNF death inh: 0.0; m-calpain inh: 17.1; zVAD death inh: -0.1; ROMK mod: -0.838; 14-3-3 Bad PPI: 6.9; Efa HMGR inh: -3.7

How did COc1cc(/C=N/NC(=O)C2(O)c3ccccc3-c3ccccc32)ccc1O do in these assays?
TNF death inh: 3.8; m-calpain inh: 3.3; zVAD death inh: -0.3; ROMK mod: -0.00927; 14-3-3 Bad PPI: -1.7; Efa HMGR inh: -3.2

What do the screens show for `O=C(NC1CC2CCCC(C1)N2C(=O)Nc1ccc(Cl)c(C(F)(F)F)c1)C1CC1` (centres undefined)?
TNF death inh: 0.2; m-calpain inh: 2.4; zVAD death inh: 0.5; 14-3-3 Bad PPI: 9.0; Efa HMGR inh: 1.1

What do the screens show for `O=C(CNc1ccc(Cl)cc1)c1ccc(Br)cc1`?
TNF death inh: -1.0; m-calpain inh: -2.3; zVAD death inh: 4.0; ROMK mod: 2.69*; 14-3-3 Bad PPI: -6.0; Efa HMGR inh: -4.4; ROMK hit retest: 0.086

What do the screens show for `CCOC(=O)Cn1cc(/C=C/[N+](=O)[O-])c2ccccc21`?
TNF death inh: -1.8; m-calpain inh: -30.3; zVAD death inh: -2.3; ROMK mod: -3.45*; 14-3-3 Bad PPI: -2.5; Efa HMGR inh: -1.8; ROMK hit retest: 0.0355*

What do the screens show for `CC(OC(=O)c1ccncc1)C(=O)Nc1cc(S(=O)(=O)N2CCCCC2)ccc1Cl` (centres undefined)?
TNF death inh: 1.3; m-calpain inh: -3.2; zVAD death inh: 1.1; ROMK mod: -4.76*; 14-3-3 Bad PPI: 0.9; Efa HMGR inh: -7.8; ROMK hit retest: 0.0682*

How did CCCOc1ccc(C2C(C(=O)c3ccco3)=C(O)C(=O)N2CCN2CCOCC2)cc1OC (centres undefined) do in these assays?
TNF death inh: -0.5; m-calpain inh: 2.7; zVAD death inh: 0.1; ROMK mod: 0.225; 14-3-3 Bad PPI: 10.5; Efa HMGR inh: 1.3

How did COc1ccccc1N1C(=O)C2C(C(=O)c3ccccc3)=NN(c3ccccc3)C2C1=O (centres undefined) do in these assays?
TNF death inh: -0.9; m-calpain inh: -75.4; zVAD death inh: 1.2; 14-3-3 Bad PPI: -4.4; ROMK hit retest: 0.0628*

What do the screens show for `CC1CCN(C(=O)C2CCN(C(=O)c3cc4sccc4n3Cc3ccc(F)cc3)CC2)CC1`?
TNF death inh: -5.9; m-calpain inh: -10.4; zVAD death inh: 0.5; ROMK mod: -2.9; 14-3-3 Bad PPI: 32.9; Efa HMGR inh: -3.9

Results for Cc1cc(/C=N/NC(N)=O)c(C)n1-c1ccc(F)cc1 ?
TNF death inh: -1.3; m-calpain inh: -49.5; zVAD death inh: 0.8; ROMK mod: 2.89*; 14-3-3 Bad PPI: -9.7; Efa HMGR inh: -2.9; ROMK hit retest: inconclusive

How did CC(C)CCNC(=O)C(CC(C)C)N(Cc1ccc2c(c1)OCO2)C(=O)c1snc(C(N)=O)c1N (centres undefined) do in these assays?
TNF death inh: 1.1; m-calpain inh: -16.8; zVAD death inh: -0.7; 14-3-3 Bad PPI: -1.3; Efa HMGR inh: -3.7; ROMK hit retest: inconclusive

What do the screens show for `Cc1cc2c(cc1S(=O)(=O)N(C)c1ccccc1)NC(=O)CO2`?
TNF death inh: -0.8; m-calpain inh: -5.5; zVAD death inh: 2.2; ROMK mod: -4.99*; 14-3-3 Bad PPI: -2.6; Efa HMGR inh: 2.5; ROMK hit retest: 0.0532*

Results for Fc1ccc(-n2nnnc2-c2cnc(-c3cccs3)nc2C(F)(F)F)cc1 ?
TNF death inh: -15.6; m-calpain inh: 3.0; zVAD death inh: 0.8; ROMK mod: 0.117; 14-3-3 Bad PPI: 14.6; Efa HMGR inh: -2.0

What do the screens show for `COc1cc2c(cc1NC(=O)COC(=O)CNS(=O)(=O)c1ccc(C)cc1)oc1ccccc12`?
TNF death inh: 1.6; m-calpain inh: 10.7; zVAD death inh: -0.1; 14-3-3 Bad PPI: 15.3; Efa HMGR inh: -6.6

What do the screens show for `O=C1N(Cc2cccc(Cl)c2)C[C@@H]2C[C@@H](c3cccn3-c3cccnc3)N3CCC[C@@]123`?
TNF death inh: -2.6; m-calpain inh: -2.8; zVAD death inh: -0.7; ROMK mod: -2.69*; 14-3-3 Bad PPI: -9.6; Efa HMGR inh: -6.8; ROMK hit retest: 0.0613*

How did CCOC(=O)C1=NN(c2ccccc2)C2C(=O)N(c3ccccc3OC)C(=O)C12 (centres undefined) do in these assays?
TNF death inh: 1.1; m-calpain inh: -27.2; zVAD death inh: 1.1; 14-3-3 Bad PPI: -1.5

What do the screens show for `Cn1c(=O)c2c(nc(N3CCNCC3)n2Cc2ccccc2Cl)n(C)c1=O`?
TNF death inh: 1.4; m-calpain inh: -8.9; zVAD death inh: -1.8; ROMK mod: 1.6*; 14-3-3 Bad PPI: -9.8; Efa HMGR inh: -2.8; ROMK hit retest: 0.0795

How did CC(C)C(=O)NC(c1cccs1)c1cc([N+](=O)[O-])c2cccnc2c1O (centres undefined) do in these assays?
TNF death inh: -7.0; m-calpain inh: -7.2; zVAD death inh: 2.0; 14-3-3 Bad PPI: 17.5; Efa HMGR inh: -3.3

Screening data (PubChem BioAssay)
